# Assays:
# Experiment in all cases: pooled miR-30 sensor sort-seq; sequence = guide strand
# Details in all cases: shRNA
# ATOX1 = target: ATOX1
# ATG16L1 = target: ATG16L1
# ATHL1 = target: ATHL1
# ATP6V0A4 = target: ATP6V0A4
# AVPR1B = target: AVPR1B
# ATP8B3 = target: ATP8B3
# ATP8A2 = target: ATP8A2
# BBC3 = target: BBC3
# BCL7A = target: BCL7A
# BRAP = target: BRAP
# BOLA1 = target: BOLA1
# BRD2 = target: BRD2
# BOP1 = target: BOP1
# Note: reference of the scale not given here.
sequence,measurement,setting,value
AGTCTTTCCTGTTTTCTTCAGG,sensor-assay potency score (higher = more potent),ATOX1,-1.75
ATGTCATACTTAACTCCTCCAA,sensor-assay potency score (higher = more potent),ATOX1,-0.956
TCAATGTCATACTTAACTCCTC,sensor-assay potency score (higher = more potent),ATOX1,-0.482
TTTATGCAGACTTTGCTGCGTA,sensor-assay potency score (higher = more potent),ATG16L1,-0.62
TCGAGCTGTGACCTCCACGGTC,sensor-assay potency score (higher = more potent),ATHL1,-1.01
AACTCCTCCAAGCTTATTGAGG,sensor-assay potency score (higher = more potent),ATOX1,-1.32
TACACAGAGTTGTTGACCCCTG,sensor-assay potency score (higher = more potent),ATHL1,-0.218
TCAATGCAGACCTTCTTGTTGG,sensor-assay potency score (higher = more potent),ATOX1,-0.56
AATGCAGACCTTCTTGTTGGGC,sensor-assay potency score (higher = more potent),ATOX1,-0.556
TTCAGCACAGCCTCCACAGGTC,sensor-assay potency score (higher = more potent),ATOX1,-0.0676
TCGAAATAGCTGCAGGTCCTGG,sensor-assay potency score (higher = more potent),ATHL1,-1.24
TTCCTGTTTTCTTCAGGGTTGC,sensor-assay potency score (higher = more potent),ATOX1,-0.392
TCAAAGGGTACCTTGATCTTGT,sensor-assay potency score (higher = more potent),ATHL1,0.372
TAGGAAACAGTCTTTCCTGTTT,sensor-assay potency score (higher = more potent),ATOX1,-0.521
TAGTTAAACAGAAACATGTTGA,sensor-assay potency score (higher = more potent),ATP6V0A4,-0.563
TGACAGACAGCCAGGTAGCGGT,sensor-assay potency score (higher = more potent),AVPR1B,-1.51
TTTTTGTGTCAAAACCAGCATA,sensor-assay potency score (higher = more potent),ATP8B3,-0.74
TTTGATGTTGCTCTTCTTGAGA,sensor-assay potency score (higher = more potent),ATP8B3,-0.55
TTGGTCAACAGCAACTTCTCAG,sensor-assay potency score (higher = more potent),ATP8B3,-0.358
TTGAGTATACTTCACAACCTCA,sensor-assay potency score (higher = more potent),ATP8A2,-0.741
TAGAAGTTGTACTTGGCCGTGC,sensor-assay potency score (higher = more potent),ATP8B3,1.18
ATCAGGGGCATTCTTGTCCCAC,sensor-assay potency score (higher = more potent),AVPR1B,-1.06
TAATTTTTGTGTCAAAACCAGC,sensor-assay potency score (higher = more potent),ATP8B3,-1.1
TTTAGGTTTTTACAGATCTCAT,sensor-assay potency score (higher = more potent),AVPR1B,-1.13
ATCTTCACTGTTCGGATCTTGG,sensor-assay potency score (higher = more potent),AVPR1B,-1.06
TTAAAGTTCATGATATTGCATG,sensor-assay potency score (higher = more potent),ATP8A2,-0.75
TTTTTACAGATCTCATGGCAGA,sensor-assay potency score (higher = more potent),AVPR1B,-0.895
TAGGTGGAGGCAAACATGCTGA,sensor-assay potency score (higher = more potent),AVPR1B,-0.677
TTCTTTGACTGAGAAACCGAAG,sensor-assay potency score (higher = more potent),ATP8B3,-1.15
TTGGCCAGCTCCTCATCCCGGC,sensor-assay potency score (higher = more potent),AVPR1B,-0.765
TTGGTGGAATCTTCATCAGGGG,sensor-assay potency score (higher = more potent),AVPR1B,-0.225
TTCACTGTTCGGATCTTGGCCC,sensor-assay potency score (higher = more potent),AVPR1B,0.0628
TCTGCCAGCTCCAAGTCCCTTG,sensor-assay potency score (higher = more potent),AVPR1B,-1.14
TTGATCTCTTGAGAGGCGCTTT,sensor-assay potency score (higher = more potent),ATP8A2,-0.359
TAGGTTTTTACAGATCTCATGG,sensor-assay potency score (higher = more potent),AVPR1B,0.26
TAGTACATCTGCACGTCCCAGT,sensor-assay potency score (higher = more potent),ATP8B3,0.127
TTGGTGACTCTTCAGGCCTGGG,sensor-assay potency score (higher = more potent),AVPR1B,-0.954
TTCAACATAACACATTGCCTGA,sensor-assay potency score (higher = more potent),ATP8A2,-0.505
TGTGTCTTGACTTTTAGGTTTT,sensor-assay potency score (higher = more potent),AVPR1B,-1.08
AAGATAGCCAGGGTGGTCCAGG,sensor-assay potency score (higher = more potent),AVPR1B,-1.04
ATCTGGACACTGAAGAAGGGAG,sensor-assay potency score (higher = more potent),AVPR1B,-1.3
TAAATGACCAGTCCATAGCAGG,sensor-assay potency score (higher = more potent),ATP8B3,-1.07
TTGACTGAGAAACCGAAGCCGA,sensor-assay potency score (higher = more potent),ATP8B3,-0.857
TTTTAGGTTTTTACAGATCTCA,sensor-assay potency score (higher = more potent),AVPR1B,-0.253
TTTACAGATCTCATGGCAGATG,sensor-assay potency score (higher = more potent),AVPR1B,-1.02
TTGGTCTTGTATTTCTTCCTTT,sensor-assay potency score (higher = more potent),ATP8B3,-0.502
TTCTCTGACAGCAGCTCGCAGG,sensor-assay potency score (higher = more potent),ATP8B3,-0.893
TAAGTGCAGCACGAACAGGTGC,sensor-assay potency score (higher = more potent),AVPR1B,-0.436
TTTGTCTCCTGTCAACACCCAT,sensor-assay potency score (higher = more potent),ATP8A2,-1.17
TTGACTTTTAGGTTTTTACAGA,sensor-assay potency score (higher = more potent),AVPR1B,-0.906
TTCTTGTCCCACACGGACCACA,sensor-assay potency score (higher = more potent),AVPR1B,-1.03
AAACATGCTGAGCACCTGCAGG,sensor-assay potency score (higher = more potent),AVPR1B,-1.16
TTTCTTGTCATTCCATTCCAGG,sensor-assay potency score (higher = more potent),ATP8B3,-1.26
TGGTGGAATCTTCATCAGGGGC,sensor-assay potency score (higher = more potent),AVPR1B,-1.82
TTAGGTTTTTACAGATCTCATG,sensor-assay potency score (higher = more potent),AVPR1B,-1.16
TTGAAGCCCATGTAGATCCAGG,sensor-assay potency score (higher = more potent),AVPR1B,-0.752
TACAGTATCTTACAGGCTGGGC,sensor-assay potency score (higher = more potent),BBC3,-0.231
TGCTCCTCTTGTCTCCGCCGCT,sensor-assay potency score (higher = more potent),BBC3,-1.11
TGAGCCACACTTCTCGTCCTTG,sensor-assay potency score (higher = more potent),BCL7A,-0.721
TAGGGATGTGTCACCAACGGTC,sensor-assay potency score (higher = more potent),BCL7A,-0.791
TGACATACCGTCCACATCCTAT,sensor-assay potency score (higher = more potent),BRAP,-1.06
TTCTTGTTCCCACCCAGGCATG,sensor-assay potency score (higher = more potent),BOLA1,-1.63
TAAAATCTTGCATACACTCTGA,sensor-assay potency score (higher = more potent),BRD2,-0.097
TTATTTACAAGTTAGAATCAAC,sensor-assay potency score (higher = more potent),BRD2,-0.816
TGGGGGGCTAGTGTCCAGCTGA,sensor-assay potency score (higher = more potent),BOLA1,-1.56
TGCGAAGCTCTAGCACCTCGGG,sensor-assay potency score (higher = more potent),BOLA1,-1.19
TACATCAGCAGCAAACTCCTGT,sensor-assay potency score (higher = more potent),BRD2,0.587
TGCAGTAACAGCAAGGAGCGGG,sensor-assay potency score (higher = more potent),BRD2,-0.301
TTTGGGATTGGACACCTCCGGG,sensor-assay potency score (higher = more potent),BRD2,-1.12
TTAGTAAATATGAATACTCTAA,sensor-assay potency score (higher = more potent),BRAP,-0.689
TTCTCTATCCGAACTATCTTGT,sensor-assay potency score (higher = more potent),BRAP,-0.12
TAGTCAGGATCGTCCATCTTGT,sensor-assay potency score (higher = more potent),BOP1,-0.541
AAAACTATCCGCATCAGCCTGT,sensor-assay potency score (higher = more potent),BRAP,0.418
TTGACGGGCACCAGCAAGGGGT,sensor-assay potency score (higher = more potent),BOP1,-1.16
ATCCAGGTCAAACCACACCAGC,sensor-assay potency score (higher = more potent),BOP1,-1.99
TAGGAGATCATTTAGTTTGTGC,sensor-assay potency score (higher = more potent),BRAP,0.0397
TAGTGAGTGATTCTTCTCTTTT,sensor-assay potency score (higher = more potent),BOLA1,-0.956
TTGCTATCGTAGCTCCCACAGA,sensor-assay potency score (higher = more potent),BOP1,-1.14
TTTCTTTCCACAGACTGCTTTT,sensor-assay potency score (higher = more potent),BRAP,-0.773
TAGGGGGCTCAGTCCCTCGAAA,sensor-assay potency score (higher = more potent),BOLA1,-1.29
TTGGGCATCAGCTTCTTGGTGA,sensor-assay potency score (higher = more potent),BOP1,0.503
TAATCGCTACTTTCTCTCCTGG,sensor-assay potency score (higher = more potent),BRAP,-0.199
TTTCCTGAACACCACACTCAAA,sensor-assay potency score (higher = more potent),BRAP,-1.71
TCTCGTTGCGAAGCTCTAGCAC,sensor-assay potency score (higher = more potent),BOLA1,-0.674

# From the OligoGym collection
